# Results: paper PMC9838217, “Structure of SALL4 zinc finger domain reveals link between AT-rich DNA binding and Okihiro syndrome”
# Substitutions are numbered along the chain they refer to.
# Target: T1, SALL4 ZFC4 WT (HT-SELEX) (Mus musculus, UniProt Q8BX22 870-940)
# T1 sequence: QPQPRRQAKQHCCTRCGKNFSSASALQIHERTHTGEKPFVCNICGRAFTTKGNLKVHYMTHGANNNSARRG
# Assay: HT-SELEX; high values mean tight binding
# Details: protein: recombinant; vector His6-GST; dsDNA, one strand shown
# Procedure, shortened: (§1)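 For each canonical k-mer, binding signal is the read fraction as fold change versus the initial random library. Data came from up to 6 triplicate cycles in which purified recombinant mouse SALL4 zinc finger cluster 4 (residues 870–940, 1 µg) was incubated 10 min at room temperature with library DNA (1.5 µg first cycle, 200 ng later) in 100 µl of 10 mM Tris–HCl pH 7.5, 50 mM NaCl, poly(dI-dC), DTT, followed by Ni2+ bead capture, PCR amplification, MiSeq sequencing and a 6-mer scan.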
row,Sequence,binding signal [fold-change vs cycle 0]
1,GAACTA,1.37 ± 0.088
2,ACGAAT,1.18 ± 0.0691
3,GAAGTA,1.43 ± 0.0516
4,GCATTA,1.15 ± 0.025
5,ATACGA,1.26 ± 0.0299
6,ATTCTC,1.41 ± 0.062
7,TCGTAA,1.21 ± 0.0956
8,AGAATA,2.17 ± 0.0586
9,CTCTTA,1.46 ± 0.0534
10,ATGATG,1.43 ± 0.0727
11,GTGTTA,1.31 ± 0.0667
12,GGTATA,1.3 ± 0.0598
13,GGAATA,1.41 ± 0.0746
14,ACCATA,1.42 ± 0.0615
15,CAATAG,1.21 ± 0.0269
16,ACTATG,1.34 ± 0.073

# Target: T2, SALL4 ZFC4 R900W (HT-SELEX) (Mus musculus, UniProt Q8BX22 870-940, R900W)
# T2 sequence: T1 sequence with R31W
# Assay: HT-SELEX; high values mean tight binding
# Details: protein: recombinant; vector His6-GST; dsDNA, one strand shown
# Procedure, shortened: as §1
row,Sequence,binding signal [fold-change vs cycle 0]
1,GCTTTA,1.09 ± 0.0574
2,AAATGG,1.16 ± 0.0862
3,ATACCA,1.39 ± 0.0221
4,ATCCTG,1.02 ± 0.0483
5,ACTCCA,1.03 ± 0.0645
6,ATGCAA,1.18 ± 0.0732
7,CCAATA,1.24 ± 0.0246
8,GGAAGA,1.12 ± 0.0339
9,AGGATG,1.04 ± 0.0516
10,ATGGAG,1.04 ± 0.0611
11,ACAAAC,1.23 ± 0.0488
12,AAAACT,1.7 ± 0.107
13,CAGATA,1.33 ± 0.0549
14,AAACCT,1.34 ± 0.0189
15,CATCTC,1.01 ± 0.0376
16,GCATAA,1.11 ± 0.0331
17,TAAGAA,2.2 ± 0.155
